Screening results from PubChem BioAssay.
Nrf2 block: Nrf2 qHTS screen for inhibitors; A549 ARE-Fluc reporter, luciferase luminescence, 18-24 h; AID 504444, 2011; Potency, µM (doses to about 46 µM), most hits filed as inhibitors; 360,000 compounds, 2.1% hits; further: nearly all actives have a fitted effect of over 60% in size
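A549 ARE_Fluc cells (5000/well, 5% FBS OPTI-MEM) pre-incubated 2 h, then treated with compounds 18-24 h at 37C/5% CO2 in concentration-response. CellTiter-Fluor viability read first; BugLite luciferase luminescence after 15 min at room temperature gives Nrf2 activity.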
ClpP mod: qHTS Assay for Activators of ClpP; 340,000 compounds, 1.9% hits; purified B. subtilis ClpP, FRET peptide cleavage, 20 min; AID 651965, 2013; Potency, µM (titrated, usually from 57.5 µM); ATP-dependent Clp protease proteolytic subunit (Bacillus subtilis (strain 168)), P80244; active means well fitted falling curve with a large enough effect; inconclusive means small, poorly fitted or top-dose-only effect; inactive means no such curve, though single readings can be large or run the other way; further: the source files actives as falling curves though it sought activators and does not explain the sign; nearly all actives have a fitted effect of over 65% in size
Target sequence (P80244 whole entry, looked up): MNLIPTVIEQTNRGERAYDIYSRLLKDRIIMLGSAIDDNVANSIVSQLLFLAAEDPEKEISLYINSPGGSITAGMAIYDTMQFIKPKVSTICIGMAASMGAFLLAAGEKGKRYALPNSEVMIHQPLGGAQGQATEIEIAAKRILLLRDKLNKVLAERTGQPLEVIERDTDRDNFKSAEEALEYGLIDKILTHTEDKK
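ClpP 10 microg/mL final, pH 8 Tris/KCl buffer with BSA, glycerol, Tween-20; compound pinned in; FRET-FV substrate; RT 20 min; Ex320/Em430; ΔFRET vs ADEP 5.8 microM, DMSO, no enzyme.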
p53 reactivation: qHTS assay for re-activators of p53 using a Luc reporter; H1299 p53-A138V BP100-luciferase reporter, luminescence, 24 h; Potency, µM (highest dose often 92.2 µM), actives largely listed as activators; 320,000 compounds, 0.063% hits; AID 504706, 2011; further: nearly all actives have a fitted effect of over 45% in size
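H1299 (p53-null), stable ts p53-A138V + BP100-Luc; 1000 cells/well, Opti-MEM/10% FBS; cpd 4 pt, 1:5; 24 h, 37 deg C, 5% CO2; detection reagent 10 min RT; luminescence.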
Nrf2 ARE act: qHTS of Nrf2 Activators. Potency, µM (doses to about 46.1 µM), most hits filed as activators. 410,000 compounds, 0.31% hits. AREc32 ARE-luciferase reporter (MCF7-derived line), luminescence, 24 h; further: nearly all actives have a fitted effect of over 65% in size
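Reporter line AREc32 (ARE-Fluc), seeded overnight in OPTI-MEM with 5% FBS; compound pin-transferred, 24 hr at 37 deg C, 5% CO2; luminescent read-out.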
miR-21 reporter: qHTS Assay for Modulators of miRNAs and/orActivators of miR-21 | HeLa miR-21 FLuc reporter, luciferase, 48 h | Potency, µM (highest dose often 38.3 µM), most hits filed as activators | 340,000 tested, under 10 active | AID 2288, 2010;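 further: miR-21 action dims this reporter so a rising signal means less miR-21 action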
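Using DMEM plus 10% FBS, HeLa miR-21-FLuc cells are incubated with test compounds (final up to about 40uM) for 48 hours; firefly luciferase signal is then imaged following reagent-mediated lysis.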
A549 tox: Nrf2 qHTS screen for inhibitors: counterscreen for cytotoxicity | Potency, µM (top dose mostly 46 µM), most hits filed as inhibitors | 390,000 compounds, 0.16% hits | AID 504648, 2011 | A549 ARE-Fluc cells, CellTiter-Fluor viability, 18-24 h
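A549 ARE_Fluc cells in 5% FBS OPTI-MEM were exposed to compounds in concentration-response for 18-24 h at 37 deg C. Viability was read by CellTiter-Fluor fluorescence (Ex 405/Em 525) after 30 min, before the luciferase read.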
Hits are given with their value; - = inactive; ? = inconclusive; . = no result shown; [ ] = another dose, or the depositor's remark. In the library only some 3.7% were active in any assay of this set; here they are far more common. Unless noted, the call rests on the fitted dose curve; in most records, active means well fitted curve in the direction sought with a large enough effect; inconclusive means small, poorly fitted or top-dose-only effect, or another doubt; inactive means no such curve, though single readings can be large; an effect the other way counts as inactive or inconclusive.

SMILES	Nrf2 block	ClpP mod	p53 reactivation	Nrf2 ARE act	miR-21 reporter	A549 tox
CC(C(=O)NC(=O)NCc1ccccc1)N1C(=O)c2ccccc2C1=O (stereo not given)	.	-	-	-	-	-
O=C(NCc1ccccc1Cl)c1ccc(CS(=O)(=O)c2ccccc2)o1	-	.	-	-	-	-
C=C(c1ccccc1C)[n+]1ccccc1	18µM	-	-	-	-	-
Cc1ccccc1OCC(=O)N/N=C/c1ccccn1	-	-	-	-	-	-
Cc1ccc(Cl)cc1Nc1sc(C(=O)c2ccccc2)c(N)c1S(=O)(=O)c1ccccc1	?	-	.	-	-	-
Cc1cccc2sc(N(CCN(C)C)C(=O)/C=C/c3cccs3)nc12	-	-	?	11.2µM	-	?
Cc1cccc(C)c1OC(=O)CSc1nnc(-c2ccc3c(c2)OCO3)o1	-	25µM	.	-	-	-
CC(C)CC(=O)/C=C/n1c(=S)oc2ccccc21	-	-	-	11µM	-	-
CCOC(=O)c1sc2nc(CC(=O)OC)nc(NCc3ccco3)c2c1C	-	28µM	-	-	-	-
CCC(C)NC(=O)c1ccc2c(c1)N=C(C)c1cc(C)ccc1S2 (stereo not given)	-	-	.	-	-	-
CCOc1ccc(C(=O)NCc2cccs2)cc1	?	-	-	-	-	-
O=C(Nc1ccccc1)Nc1cccc(C(F)(F)F)c1	-	.	-	-	-	-
COC(=O)c1sc(-c2ccc(Cl)cc2)cc1NC(=O)/C=C/C(=O)O	?	.	-	8.9µM	-	-
COc1cccc(NC(=O)Cn2c(=O)n(CCCCC(=O)NCc3ccccc3Cl)c(=O)c3ccccc32)c1	-	?	.	-	-	-
O=C(C[n+]1ccc(-c2nnc3n2CCC3)cc1)c1ccc(Cl)cc1	-	32µM	-	-	-	-
O=C1c2ccccc2NC2CCCCCN12 (stereo not given)	-	13µM	-	-	-	-
O=[N+]([O-])/C(C(Cl)=C(Cl)Cl)=C(\Sc1ccccc1)N1CCCCC1	?	-	-	11µM	-	-
Cc1cccc(-c2nc(CSCC(=O)N3CCN(c4ccccn4)CC3)c(C)o2)c1	21µM	-	-	-	-	-
COc1ccc(-c2c3c(nc4sc5c(=O)[nH]c(C)nc5c24)CCC3)cc1	.	28.2µM	-	-	-	-
CC(=O)/C=C/n1c(=S)oc2ccccc21	?	-	-	?	?	?
Oc1c(Cl)cc(Cl)cc1C1=NNC(c2ccc(Cl)cc2)C1 (stereo not given)	-	.	-	?	-	-
Cc1ccccc1N=C(NOCc1ccc(Cl)cc1Cl)c1nonc1N	?	-	-	-	-	-
Cn1c2ccccc2c2cnn(CC(=O)O)c(=O)c21	-	32µM	-	-	-	-
Cc1n[nH]c(=S)n1/N=C/c1ccc(-c2ccccc2[N+](=O)[O-])o1	.	-	-	10µM	-	?
CCOc1ccc(CN2CCNC(=O)C2CC(=O)NCc2csc(C)n2)cc1 (stereo not given)	-	28µM	-	-	-	-
SMILES	Nrf2 block	ClpP mod	p53 reactivation	Nrf2 ARE act	miR-21 reporter	A549 tox
COc1ccc(OC)c(-c2csc(NC(=O)Cc3cccs3)n2)c1	16µM	-	-	-	-	-
CCOc1ccc2nc(NC(=O)CSc3nc(SC)ns3)sc2c1	?	28µM	-	-	-	-
Cc1cccc(-c2nc(CSCC(=O)N3CCN(c4cccc(C)c4C)CC3)c(C)o2)c1	.	?	.	-	-	-
Cc1cccn2c(=O)c3cc(C(=O)NC(C)C)n(C)c3nc12	-	-	.	-	-	-
COc1ccc2sc(N(CCN(C)C)C(=O)/C=C/c3cccs3)nc2c1	-	-	-	10µM	-	-
COc1ccc(CCNC(=O)CCn2c(=O)c3ccccc3n(CC(=O)Nc3ccc(C)cc3C)c2=O)cc1OC	-	-	.	-	-	-
CCCCC1C(C#N)=C(C)NC2=C1C(=O)CC(C)(C)C2 (stereo not given)	-	12.6µM	-	-	-	-
O=C(Nc1sc2c(c1C(=O)O)CCCCC2)c1ccccc1	?	.	-	-	-	-
Cn1nnnc1Sc1ncnc2scc(-c3ccccc3F)c12	?	.	.	.	.	-
Cc1ccc(S(=O)(=O)c2cn(Cc3cccc(F)c3)c3cc(N4CCCC4)c(F)cc3c2=O)cc1	-	3.5µM	.	-	-	-
Clc1ccccc1-c1nnc(SCc2nc(-c3ccccc3)no2)n1-c1ccccc1	15µM	-	.	-	?	-
CC(C)(C)OC(=O)NCCCCCNC(=O)c1nc[nH]c1C(=O)N1CCN(C(=O)OC(C)(C)C)CC1	-	-	-	-	.	-
Cc1cc2c(s1)c1cnn(Cc3cc(F)c(F)c(F)c3)c(=O)c1n2C	-	.	.	.	.	-
Cc1cc(C)c(OCC(=O)N(Cc2ccc(N(C)C)cc2)Cc2ccco2)c(C)c1	?	-	.	-	-	-
COc1cc2c(=O)n(Cc3ccccc3)c(=O)n(CC(=O)NCCc3ccccc3)c2cc1OC	?	28µM	-	-	-	-
CCOC(=O)c1sc2nc(CC(=O)OC)nc(NCC(=O)OC)c2c1C	-	-	-	-	-	-
COc1ccc(-c2nc(C#N)c(N3CCc4ccccc4C3)o2)cc1OC	21µM	?	-	-	-	-
Cc1nn(C2CC(O)C(O)C(CO)O2)c(=O)[nH]c1=O (stereo not given)	-	28µM	.	-	.	-
Cc1cccc(NC(=O)c2ccc(N(Cc3ccccc3)S(C)(=O)=O)cc2)c1	?	-	.	?	-	-
COc1ccc(-c2ccc(C)cc2)cc1C1C2C=CCCC2(C)C(=O)N1Cc1ccccc1 (stereo not given)	-	.	.	.	.	-
O=C(Nc1ccc(F)c(Cl)c1)c1nsc(Cl)c1Cl	-	-	-	3.2µM	-	-
Cc1cccc(-c2n[nH]c(=S)n2/N=C/c2ccco2)c1	-	-	-	-	-	-
Cc1ccc(CN(C(=O)COc2ccccc2Cl)c2ccccn2)o1	?	-	.	-	-	-
CCOc1ccc(CCNC(=O)c2ccc3c(c2)N(Cc2ccc(C)cc2)CCS3)cc1	-	?	.	-	-	-
